These results are taken from PubChem BioAssay AID2073 (Sanford-Burnham Center for Chemical Genomics, 2009).

A word on the inhibition: it is the relative decrease from the control value, in per cent.

The assay has as its target Voltage-dependent N-type calcium channel subunit alpha-1B (Homo sapiens) (UniProt Q00975). Briefly: inhibitors of Mint1-CaV2.2 protein interaction, biochemical, HTRF (AID 2073). The settings on record: at 20 µM, stronger effect = higher value. On the technique in general: In TR-FRET formats the signal depends on donor and acceptor labels being close together.
Where [1] appears, read: measured here: average of repeat tests.

In all, about 290,000 compounds went through this assay and about 570 (0.2%) were called active. About 1% were inconclusive and are not listed. Rule as the data show it: active = inhibition mostly above about 51% (no sharp cut-off); inconclusive = no clear call, values can overlap the other calls; inactive = mostly below about 53%. Many of the other results were omitted from the sample, so actives are more common in it than they were.

Voltage-dependent N-type calcium channel subunit alpha-1B (Homo sapiens), sequence (Q00975 whole entry, looked up): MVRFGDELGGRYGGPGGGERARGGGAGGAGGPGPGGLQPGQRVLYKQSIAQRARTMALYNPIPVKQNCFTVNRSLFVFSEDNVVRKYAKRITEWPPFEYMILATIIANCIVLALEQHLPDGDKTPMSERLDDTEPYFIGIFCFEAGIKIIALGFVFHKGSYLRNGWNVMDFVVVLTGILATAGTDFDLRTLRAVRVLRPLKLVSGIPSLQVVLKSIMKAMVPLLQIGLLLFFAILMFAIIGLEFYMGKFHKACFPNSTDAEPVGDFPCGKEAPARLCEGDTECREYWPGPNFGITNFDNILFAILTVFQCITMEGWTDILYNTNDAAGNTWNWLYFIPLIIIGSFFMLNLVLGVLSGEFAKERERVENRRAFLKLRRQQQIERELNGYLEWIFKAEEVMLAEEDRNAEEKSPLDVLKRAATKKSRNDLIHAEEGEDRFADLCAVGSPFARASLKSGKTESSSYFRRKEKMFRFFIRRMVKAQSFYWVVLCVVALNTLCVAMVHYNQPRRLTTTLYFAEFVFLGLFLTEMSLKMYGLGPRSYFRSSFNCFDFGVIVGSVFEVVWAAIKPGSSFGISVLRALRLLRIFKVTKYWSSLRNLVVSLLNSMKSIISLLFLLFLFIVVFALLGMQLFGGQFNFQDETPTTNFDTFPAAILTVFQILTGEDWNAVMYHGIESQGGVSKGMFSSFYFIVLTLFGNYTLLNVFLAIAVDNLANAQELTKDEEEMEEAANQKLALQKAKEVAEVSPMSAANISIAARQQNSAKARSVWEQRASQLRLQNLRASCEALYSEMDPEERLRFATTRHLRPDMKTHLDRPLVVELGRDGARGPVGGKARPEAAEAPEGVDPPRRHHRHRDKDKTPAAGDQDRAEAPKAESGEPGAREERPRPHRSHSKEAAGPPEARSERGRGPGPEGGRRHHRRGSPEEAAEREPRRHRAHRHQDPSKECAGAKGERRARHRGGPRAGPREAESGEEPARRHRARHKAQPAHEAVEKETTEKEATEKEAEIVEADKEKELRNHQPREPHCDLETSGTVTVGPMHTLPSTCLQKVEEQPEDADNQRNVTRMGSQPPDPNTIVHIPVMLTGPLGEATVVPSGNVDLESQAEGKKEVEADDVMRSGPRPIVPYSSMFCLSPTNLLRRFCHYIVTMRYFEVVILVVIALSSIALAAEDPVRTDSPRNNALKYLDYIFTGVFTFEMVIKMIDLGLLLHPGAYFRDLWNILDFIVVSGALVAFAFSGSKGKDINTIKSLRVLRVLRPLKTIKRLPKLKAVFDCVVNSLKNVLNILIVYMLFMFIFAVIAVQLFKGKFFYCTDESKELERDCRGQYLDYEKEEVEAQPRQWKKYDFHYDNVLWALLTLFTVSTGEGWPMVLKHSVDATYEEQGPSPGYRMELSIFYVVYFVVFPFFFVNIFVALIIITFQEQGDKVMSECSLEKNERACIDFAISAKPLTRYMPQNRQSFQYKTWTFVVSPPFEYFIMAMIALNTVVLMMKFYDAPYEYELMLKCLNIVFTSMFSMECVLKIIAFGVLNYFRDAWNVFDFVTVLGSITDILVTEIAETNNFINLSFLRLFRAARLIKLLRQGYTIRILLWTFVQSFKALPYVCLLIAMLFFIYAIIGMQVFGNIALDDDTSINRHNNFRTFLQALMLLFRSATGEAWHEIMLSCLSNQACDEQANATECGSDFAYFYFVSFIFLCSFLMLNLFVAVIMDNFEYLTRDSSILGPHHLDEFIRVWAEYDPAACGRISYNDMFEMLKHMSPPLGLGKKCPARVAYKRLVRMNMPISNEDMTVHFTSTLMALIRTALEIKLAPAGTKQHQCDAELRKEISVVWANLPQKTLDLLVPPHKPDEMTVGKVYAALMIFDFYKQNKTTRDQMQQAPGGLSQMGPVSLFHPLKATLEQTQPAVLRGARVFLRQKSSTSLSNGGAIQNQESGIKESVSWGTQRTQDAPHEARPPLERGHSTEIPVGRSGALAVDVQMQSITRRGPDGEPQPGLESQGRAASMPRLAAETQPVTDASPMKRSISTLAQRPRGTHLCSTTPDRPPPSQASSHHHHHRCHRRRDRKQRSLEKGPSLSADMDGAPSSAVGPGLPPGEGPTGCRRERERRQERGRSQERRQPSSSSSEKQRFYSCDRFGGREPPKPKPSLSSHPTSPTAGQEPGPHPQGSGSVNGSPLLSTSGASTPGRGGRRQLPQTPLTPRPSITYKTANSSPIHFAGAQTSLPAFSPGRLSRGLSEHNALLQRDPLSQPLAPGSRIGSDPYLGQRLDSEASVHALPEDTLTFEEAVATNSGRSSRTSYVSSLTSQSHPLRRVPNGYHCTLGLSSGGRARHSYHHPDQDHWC

As to `COc1ccc(C(=O)NCCCOc2cccc(NC(C)=O)c2)cc1`, the inhibition is 21.8% (inactive).

`CC1=Nc2nc(N3CCCCC3)c(C#N)c3c4c(nc(c23)N1)N(c1ccc(C(C)C)cc1)C(=O)C4`: the inhibition is 54.8% (active).

On to `COc1ccc(N2C(=O)N(Cc3ccc(C)cc3)c3ccccc3S2(=O)=O)cc1`, for which the inhibition is 5.3% (inactive).

`CCOC(=O)c1cc2c(=O)n3ccccc3nc2n(Cc2ccco2)c1=NC(=O)c1ccc(OC)cc1`: the inhibition is 33.1% (inactive).

Take `CCn1cc(-c2ccnc3cc(C(=O)O)nn23)c(C)n1`: the inhibition is 39.6% (inactive).

On to `Fc1cccc(Cl)c1CSc1nnc2ccccn12`, for which the inhibition was 4% (inactive).

As to `O=c1cc(/N=C/c2coc3cc(Br)ccc3c2=O)[nH]c(=S)[nH]1`, the inhibition was 14.4% (inactive).

Turning to `O=C1CNC(=O)/C1=C/c1ccccc1`, the inhibition is 7.3% (inactive).

`Cc1ccc(Cl)cc1N1CCN(C(=O)Cn2ncn3cccc3c2=O)CC1`: the inhibition was -1.5% (inactive).

In the case of `O=C(O)c1cc(C(=O)O)cc(-c2ccc(/C=c3/sc4nc5ccccc5n4c3=O)o2)c1`, the inhibition was 67% (active).

As for `O=C(O)C1Nc2c(C(F)(F)F)ccc(Cl)c2C2C=CCC12` (stereo unspecified), the inhibition is 7.3% (inactive).

In the case of `C=CCn1c(SCC(=O)NCC2CCCO2)nc2scc(-c3ccco3)c2c1=O` (stereo unspecified), the inhibition is 33% (inactive).

On to `COc1cccc(C(=O)Nc2ccc3c(c2)C(=O)NC3=O)c1`, for which the inhibition is 11.6% (inactive).

In the case of `O=C(/C=C/c1ccco1)c1ccc(NC(=O)C23CC4CC(CC(C4)C2)C3)cc1`, the inhibition is 67.9% (active).

Take `O=C(c1ccccc1)c1ccc2nc(-c3ccco3)c(-c3ccco3)nc2c1`: the inhibition is 76.5% (active).

Turning to `O=C(NC(=S)Nc1cccc(S(=O)(=O)NC2=NCCC2)c1)c1cc(-c2ccco2)nc2ccccc12`, the inhibition is 61% (inactive). Besides, the inhibition under setting [1] amounted to 23.6%.

In the case of `COc1ccc(-c2cc3c(=O)n(CC(=O)Nc4cccc(Cl)c4)ncn3n2)cc1`, the inhibition was 39.6% (inactive).

For the molecule `O=C(O)CSC(C(=O)Nc1ccc(Br)cc1)c1ccc(Cl)cc1` (stereo unspecified), the inhibition is 9.9% (inactive).

As for `CNC(=O)c1c(O)c2cccc3c2n(c1=O)CCC3`, the inhibition is 22.2% (inactive).

As for `COc1ccc(NC(=O)c2cc3c(CO)cnc(C)c3oc2=Nc2cccc(C)c2)c(OC)c1`, the inhibition is 10.6% (inactive).

As to `Fc1ccc(Nc2nnc(C(F)(F)F)s2)cc1Cl`, the inhibition is 10.6% (inactive).

`c1ccc2c(c1)nc(NCCN1CCOCC1)c1nncn12`: the inhibition was 6.6% (inactive).

Take `Cc1ccc(NS(=O)(=O)c2cc([N+](=O)[O-])ccc2N/N=C/c2sc(N3CCOCC3)nc2-c2ccccc2)c(C)c1`: the inhibition is 31.1% (inactive).

As for `Cc1ccc(Nc2nc(-c3c(C)nc4ncccn34)cs2)cc1`, the inhibition is 7.5% (inactive).

Consider `CCOc1cc(C(c2c(C)[nH][nH]c2=O)c2c(C)[nH][nH]c2=O)cc(Br)c1OC`, for which the inhibition is 5.6% (inactive).

Turning to `CC1=NN(C(N)=S)C(=O)C1N=Nc1c(Cl)cc([N+](=O)[O-])cc1Cl` (stereo unspecified), the inhibition was -6.1% (inactive).

For the molecule `CCCSc1nc(N2CCOCC2)c2c(c1C#N)CC(C)(C)SC2`, the inhibition was 0.4% (inactive).

`O=C(NCCCN1CCOCC1)c1sc2cc(Cl)ccc2c1Cl`: the inhibition is -10.3% (inactive).

`O=C(c1ccco1)C(O)c1ccco1` (stereo unspecified): the inhibition was 16.7% (inactive).

On to `CCOC(=O)c1ccc(N2C(=O)c3n[nH]c(-c4ccco4)c3C2c2ccc([N+](=O)[O-])cc2)cc1` (stereo unspecified), for which the inhibition was 71.1% (active).

As to `CNC(=S)N(CCc1ccccc1)Cc1cc2cc(OC)c(OC)cc2[nH]c1=O`, the inhibition is 65.8% (active).

For the molecule `O=C(O)c1cccc(-c2ccc(/C=c3/sc4nc5ccccc5n4c3=O)o2)c1`, the inhibition was 26.7% (inactive).

`Fc1cccc(Cl)c1CNn1cn[nH]c1=S`: the inhibition was -3% (inactive).

For `O=C(CCNC(=O)N1CCn2c1nc1ccccc12)NCc1ccccc1`, the inhibition was -1.3% (inactive).

For `Clc1cccc(Cl)c1CNc1ccc(N2CCCC2)cc1`, the inhibition was 31.8% (inactive).

For `N=C1S/C(=C\c2ccco2)C(=O)N1c1ccc2c(c1)OCO2`, the inhibition is 56% (active).

Regarding `CCc1cccc(C)c1NC(=O)CSc1nc2ccc(N3C(=O)c4ccccc4C3=O)cc2s1`, the inhibition is 17.8% (inactive).

In the case of `CCCCOC(=O)Nc1nnc(CC)s1`, the inhibition is 3.8% (inactive).

Take `CCOC(=O)N1CCN(C(=O)CSCc2ccccc2C)CC1`: the inhibition is -5.4% (inactive).

With `O=C(NN1C(=O)C2C(C1=O)C1C=CC2C12CC2)c1ccncc1` (stereo unspecified), the inhibition was 6% (inactive).

Regarding `Cc1ccc(N=c2sc(C)c(C)n2C)cc1`, the inhibition was -35.3% (inactive).

`COc1cc(/C=C(\C#N)c2nc3ccccc3s2)cc([N+](=O)[O-])c1O`: the inhibition was 40.5% (inactive).

As for `O=C(O)C(O)c1ccco1` (stereo unspecified), the inhibition was 65.3% (active).

In the case of `CCc1ccccc1N1CSC2=C(C#N)C(c3cc(OC)c(OC)cc3OC)CC(=O)N2C1` (stereo unspecified), the inhibition was 75.6% (inactive). Further, the inhibition under setting [1] was determined as 34.5%.

In the case of `Oc1ccc(Br)cc1C=Nc1ccc2c3c(cccc13)CC2`, the inhibition is 53.5% (active).

In the case of `COC(=O)C1C(=O)NC(SC)=C(C#N)C1c1ccccc1` (stereo unspecified), the inhibition was -20.5% (inactive).

For `CCC(=O)N1CCc2cc(S(=O)(=O)CCC(=O)Nc3ccc(OC)c(OC)c3)ccc21`, the inhibition was 5.3% (inactive).

As for `CCOc1ccc(N2C(=O)CN(C)C2=S)cc1`, the inhibition was -2% (inactive).

For `O=C(COC(=O)/C=C/c1ccco1)NCc1ccccc1`, the inhibition is 13.7% (inactive).

With `COC(=O)c1sccc1NC(=O)c1ccc(C)o1`, the inhibition is 19.2% (inactive).

For the molecule `Nc1nc(-c2ccc([N+](=O)[O-])cc2)cs1`, the inhibition was 35.7% (inactive).

Turning to `COc1cc(OC)c(NC(=O)c2ccc3c(SCC(=O)O)c4c(nc3c2)CCCC4)cc1Cl`, the inhibition is 44.9% (inactive).

As for `CCn1c(SCC(=O)Nc2cc(C)on2)nnc1-c1ccc(S(=O)(=O)N2CCCC2)cc1`, the inhibition is 0.3% (inactive).

On to `O=C(COC(=O)c1ccc(S(=O)(=O)Nc2ccccc2)cc1)NCc1ccco1`, for which the inhibition is -1.1% (inactive).

As to `COc1ccc(C2(C)NC(=O)N(CC(=O)Nc3ccc(S(=O)(=O)N4CCCC4)cc3)C2=O)cc1` (stereo unspecified), the inhibition was 4.9% (inactive).

As to `O=C1NC(=S)S/C1=C/c1ccc(N2CCOCC2)o1`, the inhibition was 32.5% (inactive).

On to `COc1c(S(=O)(=O)NCCCn2ccnc2)ccc(Cl)c1Cl`, for which the inhibition was -0.3% (inactive).

For the molecule `COC(=O)CCC(NC(=O)c1cc(-c2ccc3c(c2)OCCO3)oc1C)C(=O)OC` (stereo unspecified), the inhibition was 61.5% (active).

As to `Cc1nsc(Nc2ccccc2)c1C#N`, the inhibition is 36.6% (inactive).

For the molecule `Cc1ccc(/C=C/C(=O)Nc2ccc(O)c3c(=O)cc(-c4ccccc4Cl)oc23)cc1`, the inhibition is 13% (inactive).

In the case of `NC(=O)c1ccc2c(=O)n3c(-c4cc(Cl)c(N)c(Cl)c4)csc3nc2c1`, the inhibition was -27% (inactive).

Consider `Cc1ccc(S(=O)(=O)c2cnc3cc(C)nn3c2N)cc1`, for which the inhibition was 9.4% (inactive).

`Cc1ccc(S(=O)(=O)n2c(=O)oc3ccccc32)cc1`: the inhibition was -5.8% (inactive).

In the case of `COC(=O)Cn1c(C)nc2c(sc3nc(C)cc(C)c32)c1=O`, the inhibition is 7.1% (inactive).

`CCCN(CCC)CCCNC(=O)C1CCN(S(=O)(=O)c2cccc3nsnc23)CC1`: the inhibition is -0.6% (inactive).

For `O=C(Nc1ccc(NC(=O)c2sc3ccccc3c2Cl)cc1Cl)c1ccco1`, the inhibition is 31.4% (inactive).

Take `CCOC(=O)/C(C#N)=C/c1cccc(F)c1`: the inhibition is 15.3% (inactive).

`Cc1cccc(COCC(Cc2ccccc2)N2CCN(C(=O)c3cccc(Cl)c3)CCC2=O)c1` (stereo unspecified): the inhibition was 1.7% (inactive).

In the case of `C=CCN1C(=O)c2cccc3c(N4CCCCC4)ccc(c23)C1=O`, the inhibition was 53.2% (active).

On to `O=C1/C(=C/c2ccco2)Cc2ccccc21`, for which the inhibition was 11.1% (inactive).

On to `CCCCNC(=O)[C@H](CSCc1ccccc1)N1Cc2ccccc2C1=O`, for which the inhibition was 0.1% (inactive).

In the case of `CCOC(=O)c1ccc(N=c2scc(C)n2CC)cc1`, the inhibition is 3.7% (inactive).

As for `CN(N)c1nc(-c2ccccc2)cc(-c2ccccc2)n1`, the inhibition is -4.2% (inactive).

As for `CC[N+](CC)(CC#Cc1ccccc1)CC(=O)c1ccc(Cl)cc1`, the inhibition was -0.1% (inactive).

Turning to `COc1ccc(/C=C/C(=O)NC(=S)Nc2cc3oc4ccccc4c3cc2OC)cc1`, the inhibition is 0.7% (inactive).

With `COc1cc(C(=O)N/N=C/c2sc(N3CCOCC3)nc2-c2ccccc2)cc(OC)c1OC`, the inhibition was 4.4% (inactive).

As to `Cc1ccc2c(COC(=O)c3ccc(NC(=O)CC#N)cc3)cc(=O)oc2c1C`, the inhibition was 57.8% (inactive). In addition, the inhibition under setting [1] worked out at 36.4%.

`CC(=O)Sc1nc(-c2ccccc2)[nH]c1S(=O)(=O)c1ccc(C)cc1`: the inhibition is 82.4% (active).

`O=C1CCC/C(=N/NC(=O)c2sc3ccccc3c2Cl)C1`: the inhibition was 8.3% (inactive).

Regarding `CSc1nc(-c2ccc(C)cc2)[nH]c1S(=O)(=O)c1ccccc1`, the inhibition is -18.4% (inactive).

Consider `Cc1ccc2c(Cl)cc(Cl)c(OCC(=O)NC(=O)NCc3ccco3)c2n1`, for which the inhibition is 17.4% (inactive).

Turning to `COc1cccc(-c2nnc(Nc3nc4c(F)cccc4s3)o2)c1`, the inhibition was 43.9% (inactive).

For the molecule `O=C1NC(=Nc2ccccc2)/C(=C/c2ccco2)S1`, the inhibition was 24.1% (inactive).

Take `Cc1cc(C)c(C#N)c(N2CCN(S(=O)(=O)Cc3ccccc3)CC2)n1`: the inhibition is 1% (inactive).

For the molecule `CCc1nnc(N/N=C/c2c(C)[nH]c3ccccc23)n1N`, the inhibition was 55.5% (active).

As to `Nc1nnnn1/N=C/c1ccccc1OCc1ccc(Cl)cc1`, the inhibition is 0.5% (inactive).

On to `CC(Oc1ccc(F)cc1Br)c1nc2ccccc2c(=O)[nH]1` (stereo unspecified), for which the inhibition was 10.2% (inactive).

Take `COc1cc(C2CC(=O)N3CN(Cc4ccccc4)CSC3=C2C#N)ccc1OCc1ccccc1` (stereo unspecified): the inhibition was 82.7% (inactive). For the same molecule, under setting [1], the inhibition worked out at 44.4%.

As for `Nc1ccc2c(c1)C/C(=C/c1ccco1)C2=O`, the inhibition is 87.9% (active).

With `O=C1NC(=O)/C(=C\c2ccc(N3CCOCC3)o2)N1`, the inhibition is 71.7% (active).

In the case of `COc1ccc2c(n1)Sc1nc3ccccc3nc1N2`, the inhibition is 78.9% (active).

Turning to `CCCCn1ccnc1C`, the inhibition was -1.1% (inactive).
